Source: PubChem BioAssay (NCATS)
Results filed as inconclusive are left out. Active and inactive are the calls of the source. Unless noted, calls come from the whole dose curve; as a rule, active = well fitted curve in the direction sought with a large enough effect; inconclusive = small, poorly fitted or top-dose-only effect, or another doubt; inactive = no such curve, though single readings can be large; an effect the other way counts as inactive or inconclusive.

How the values were obtained:
[1] = molecular target: Lysosomal acid glucosylceramidase (Homo sapiens) (UniProt P04062); assay: Glucocerebrosidase-p2 (AID 348; in the data active = potency below about 10 µM; note: potency is the fitted concentration of half-maximal effect); conditions: purified GBA, blue fluorogenic substrate, 40 min
How it was run: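 Normal human glucocerebrosidase (0.2 nM) with blue fluorogenic substrate (80 uM final) in citrate/phosphate pH 5.9 with 10mM sodium taurocholate, 0.01% tween-20; 40 min RT, NaOH/glycine stop; fluorescence Ex 365/Em 440; AC50 from a titration from 0.6 nM upwards.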

[2] = AP1 Signaling Pathway (AID 357; active = well fitted curve in either direction with a large enough effect, not every such curve was filed as active; note: % is set by controls: 0 for no effect and ±100 for the full control effect); conditions: ME-180 AP-1-bla reporter, EGF-induced, beta-lactamase ratio, 5 h; at 7.69 µM (top of the series) unless noted
How it was run: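 Modulation of EGF-driven AP-1 transcription was assessed with a beta-lactamase reporter in ME-180 cells. Compound and EC50 EGF were co-incubated 5 hours at 37 °C before 2.5-hour CCF4 loading at room temperature and dual-emission reading.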

[3] = molecular target: Cytochrome P450 1A2 (Homo sapiens) (UniProt P05177); assay: p450-cyp1a2 (AID 410; calls by dose curve; note: potency is the fitted concentration of half-maximal effect;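 for activity change, negative = inhibition: -100% = full effect of reference inhibitor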); conditions: recombinant CYP1A2, luciferin-ME demethylation, luminescence; series mostly up to 57 µM
How it was run: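 O-Demethylation of luciferin 6' methyl ether by human CYP1A2 is monitored as luciferase luminescence. Substrate sits at Km (100uM); enzyme is 20nM. Values are scaled to 57 uM furafylline as maximal inhibition.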

[4] = Stat Signaling Pathway (AID 446; active = well fitted curve in either direction with a large enough effect, not every such curve was filed as active;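 note: ME-180 cervical cancer cells given 40 pM IL-6 alongside compound; SIE-controlled beta-lactamase reporter measured as 460/530 nm FRET emission ratio; % is set by controls: 0 for no effect and ±100 for the full control effect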); conditions: ME-180 (cervical carcinoma) SIE beta-lactamase reporter, IL-6 stimulated, 5 h; at 7.69 µM (top of the series) unless noted
How it was run: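 Compound effects on IL-6-induced STAT reporter activity were measured in ME-180 cells. After overnight culture, cells were co-treated with 40 pM IL-6 for 5 hrs before beta-lactamase substrate loading at room temperature.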

[5] = molecular target: Glucocorticoid receptor (Homo sapiens) (UniProt P04150); assay: GR-GFP Redistribution (AID 450;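 active = compounds whose dose series gives a full or clear partial fitted curve of increased nuclear translocation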; note: potency is the fitted concentration of half-maximal effect); conditions: U2OS GR-GFP nuclear translocation, laser cytometry, 2 h
[6] = molecular target: Glucocorticoid receptor (Homo sapiens) (UniProt P04150); assay: GR-EFC Redistribution (AID 451; calls by dose curve; note: potency is the fitted concentration of half-maximal effect); conditions: CHO-K1 GR-EFC translocation, beta-gal luminescence, 2 h
How it was run: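 CHO-K1 cells stably expressing nuclear-localized β-gal enzyme acceptor and GR fused C-terminally to the enzyme donor fragment; ligand-driven nuclear translocation restores β-gal by complementation. Compounds titrated up to 46 uM final, 2 h at 37 °C; luminescence read.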

[7] = molecular target: Mitogen-activated protein kinase 10 (Mus musculus) (UniProt Q61831); assay: JNK3 AlphaScreen Assay (AID 530; active = well fitted curve in either direction with a large enough effect, not every such curve was filed as active;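 note: kinase came from lysate of stimulated human HepG2 cells; signal reports phosphorylation of biotinylated GST-cJun 1-79 at Ser73 with 10 µM ATP; % is set by controls: 0 for no effect and ±100 for the full control effect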); conditions: JNK3 lysate, c-Jun phosphorylation; series mostly up to 57.1 µM
How it was run: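 Phosphorylation of biotinylated GST-cJun(1-79) at Ser73 is measured by AlphaScreen proximity luminescence. Enzyme is JNK3 in HepG2 lysates activated with interleukin-1beta and tumor necrosis factor alpha; ATP is 10 uM final.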

[8] = molecular target: 3',5'-cyclic-AMP phosphodiesterase 4B (Homo sapiens) (UniProt Q07343); assay: qHTS Assay for Inhibitors of PDE-IV (AID 607; active = well fitted activation curve with a large enough effect in the main read-out, with a control signal flat, not every such curve was filed as active; note: % of control where 0% means no effect); conditions: HEK293 ACTOne CNG channel cells, membrane potential fluorescence; series mostly up to 22.9 µM
How it was run: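 ACTOne HEK293 cells carry a modified cAMP-gated CNG channel and express endogenous PDE4; plated 1000 cells/well, compounds up to 22.9 uM final. Membrane-potential dye fluorescence (ex 535/em 590) was read; parental cells received 10 uM forskolin + 100 uM RO 20-1724.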

[9] = qHTS Assay for Lipid Storage Modulators (AID 1519; calls by dose curve; note: potency is the fitted concentration of half-maximal effect); conditions: Drosophila S3 cells, BODIPY lipid droplet/cell ratio, laser cytometry, cells loaded with oleic acid; for activity change, negative = inhibition: at 57.5 µM (top of the series)
How it was run: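 Cells seeded at 5,000 per well were treated with compounds over a concentration series and loaded with oleic acid (400 uM, as added). Lipid droplet fluorescence (488 nm excitation, 500-530 nm channel) was read by laser-scanning cytometry and normalized to 20 uM Triacsin C.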

[10] = molecular target: Dual specificity protein kinase CLK4 (Homo sapiens) (UniProt Q9HAZ1); assay: qHTS Assay for Inhibitors of CDC-like Kinase 4 (Kinase-Glo Assay) (AID 1770); conditions: recombinant Clk4, Kinase-Glo ATP depletion luminescence; series mostly up to 66.7 µM; note: nearly all actives have a fitted effect of over 65% in size; note: potency is the fitted concentration of half-maximal effect
How it was run: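 Recombinant human Clk4 (25 nM) phosphorylated RS repeat peptide (100 uM) with 1 uM ATP in Tris pH 7.5/MgCl2/EGTA/DTT/Triton buffer for 4.5 h at room temperature. Residual ATP was quantified by Kinase-Glo luciferase luminescence.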

[11] = molecular target: Dual specificity protein kinase CLK4 (Homo sapiens) (UniProt Q9HAZ1); assay: qHTS Assay for Inhibitors of CDC-like Kinase 4 (ADP-Glo Assay) (AID 1771); conditions: recombinant CLK4, ADP-Glo luminescence; series mostly up to 80 µM; note: nearly all actives have a fitted effect of over 70% in size; note: potency is the fitted concentration of half-maximal effect
How it was run: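 Compounds are pin-transferred onto substrate mix (100 uM RS peptide, 1 uM ATP), then 25 nM Clk4 is added. After 1 hr at room temperature, ADP-Glo reagent runs 45 min, detection reagent 30 min, then luminescence is read.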

[12] = molecular target: Dual specificity protein kinase CLK4 (Homo sapiens) (UniProt Q9HAZ1); assay: qHTS Assay for Inhibitors of CDC-like Kinase 4 (ADP-FP Assay) (AID 1795); conditions: Transcreener ADP fluorescence polarization; series mostly up to 50 µM; note: nearly all actives have a fitted effect of over 60% in size; note: potency is the fitted concentration of half-maximal effect
How it was run: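 Recombinant human Clk4 (6.25 nM) phosphorylated RS repeat peptide (100 uM) with 1 uM ATP in Tris pH 7.5/MgCl2/EGTA/DTT/Triton buffer for one hour. ADP was quantified by Transcreener competitive fluorescence polarization against an ADP calibration curve.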

[13] = Primary qHTS for small molecule stabilizers of the endoplasmic reticulum resident proteome: Secreted ER Calcium Modulated Protein (SERCaMP) assay (AID 1508630); conditions: SH-SY5Y GLuc-SERCaMP (Gaussia luciferase released on ER calcium loss) secretion, thapsigargin, luminescence; series mostly up to 38.4 µM; note: % is set by controls: 0 for no effect and ±100 for the full control effect
How it was run: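 The SH-SY5Y reporter protocol was run at 3 concentrations up to 38.3 uM (primary) or 11 concentrations (follow-up): 16 h compound, 100 nM thapsigargin for 4 h, then extracellular luciferase luminescence.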

[14] = NFAT Signaling Pathway (AID 444; active = well fitted curve in either direction with a large enough effect, not every such curve was filed as active); conditions: Jurkat NFAT-bla M1, carbachol, beta-lactamase ratio, 5 h; at 7.69 µM (top of the series) unless noted
How it was run: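 Jurkat cells carrying an NFAT-driven β-lactamase reporter and co-transfected muscarinic M1 receptor were treated with compound plus carbachol (1 uM final, an EC50 level) for 5 h at 37 °C. CCF4 loading followed for 1 h at RT; 460/530 nm ratio gave %activity.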

[15] = molecular target: Ubiquitin carboxyl-terminal hydrolase 1 (Homo sapiens) (UniProt O94782); assay: Inhibitors of USP1/UAF1: Pilot qHTS (AID 504865); conditions: purified USP1/UAF1, Ub-rhodamine cleavage fluorescence; series mostly up to 54.9 µM;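 note: rhodamine fluorescence freed from ubiquitin-rhodamine substrate followed over time; top concentration of the series differs between compounds; % is set by controls: 0 for no effect and ±100 for the full control effect; nearly all actives have a fitted effect of over 35% in size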
How it was run: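 USP1/UAF1 complex (1nM) preincubated with compound 15 min at room temperature, then Ub-Rho substrate (150nM final) added. Fluorescence read kinetically at 480/540 nm, 6 reads every 60 seconds. Buffer: 50mM HEPES pH 7.8, 0.5mM EDTA, 0.1 mg/ml BSA, 1mM TCEP, 0.01% Tween-20.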

[16] = molecular target: Cytochrome P450 3A4 (Homo sapiens) (UniProt P08684); assay: qHTS Assay for Activators of Cytochrome P450 3A4 (AID 885); conditions: recombinant CYP3A4, Luciferin-PPXE luminescence, 60 min; series mostly up to 57.1 µM; note: nearly all actives have a fitted effect of over 65% in size
How it was run: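 CYP3A4 activity: Luciferin-PPXE O-dealkylation, 25uM substrate, 200mM KPO4, RT throughout. Read-out is luciferase luminescence; higher values reflect activation.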

[17] = measured here: cell count channel max response
[18] = measured here: lipid channel max response

Chain of Lysosomal acid glucosylceramidase (Homo sapiens) (P04062 whole entry, looked up): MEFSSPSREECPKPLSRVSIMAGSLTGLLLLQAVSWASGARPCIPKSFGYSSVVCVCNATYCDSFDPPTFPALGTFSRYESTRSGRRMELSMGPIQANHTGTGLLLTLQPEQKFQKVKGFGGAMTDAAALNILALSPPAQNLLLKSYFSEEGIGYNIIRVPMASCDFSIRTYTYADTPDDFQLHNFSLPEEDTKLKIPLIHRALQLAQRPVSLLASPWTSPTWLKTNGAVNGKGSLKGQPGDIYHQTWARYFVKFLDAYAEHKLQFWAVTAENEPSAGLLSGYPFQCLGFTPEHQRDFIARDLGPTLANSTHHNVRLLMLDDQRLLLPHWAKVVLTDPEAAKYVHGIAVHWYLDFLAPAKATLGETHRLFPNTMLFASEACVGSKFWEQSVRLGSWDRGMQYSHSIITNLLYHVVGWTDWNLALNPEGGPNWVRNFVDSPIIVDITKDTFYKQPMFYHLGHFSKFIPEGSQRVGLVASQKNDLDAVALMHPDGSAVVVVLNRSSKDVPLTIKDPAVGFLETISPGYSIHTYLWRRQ
Chain of Glucocorticoid receptor (Homo sapiens) (P04150 whole entry, looked up, the tested form may be a part): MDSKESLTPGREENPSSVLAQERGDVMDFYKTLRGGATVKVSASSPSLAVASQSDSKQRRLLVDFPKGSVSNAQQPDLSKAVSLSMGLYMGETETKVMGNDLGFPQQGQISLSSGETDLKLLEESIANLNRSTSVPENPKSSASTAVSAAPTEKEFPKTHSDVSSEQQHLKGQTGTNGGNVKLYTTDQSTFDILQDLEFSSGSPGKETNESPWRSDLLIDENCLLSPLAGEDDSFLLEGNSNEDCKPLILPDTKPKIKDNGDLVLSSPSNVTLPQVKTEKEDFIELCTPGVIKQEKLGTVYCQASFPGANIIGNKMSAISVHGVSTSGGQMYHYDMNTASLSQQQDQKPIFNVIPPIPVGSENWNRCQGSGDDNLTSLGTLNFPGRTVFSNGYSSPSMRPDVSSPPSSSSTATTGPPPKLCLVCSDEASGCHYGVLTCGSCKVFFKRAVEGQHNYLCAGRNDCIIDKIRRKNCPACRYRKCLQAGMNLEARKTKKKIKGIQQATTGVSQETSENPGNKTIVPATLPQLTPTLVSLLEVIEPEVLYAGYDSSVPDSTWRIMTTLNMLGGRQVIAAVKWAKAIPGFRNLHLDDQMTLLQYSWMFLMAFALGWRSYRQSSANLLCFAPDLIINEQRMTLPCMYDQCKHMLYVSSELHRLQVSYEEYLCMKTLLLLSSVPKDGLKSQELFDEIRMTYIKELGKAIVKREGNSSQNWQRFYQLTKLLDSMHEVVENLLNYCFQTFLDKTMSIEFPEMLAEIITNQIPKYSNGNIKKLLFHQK
Chain of Ubiquitin carboxyl-terminal hydrolase 1 (Homo sapiens) (O94782 whole entry, looked up): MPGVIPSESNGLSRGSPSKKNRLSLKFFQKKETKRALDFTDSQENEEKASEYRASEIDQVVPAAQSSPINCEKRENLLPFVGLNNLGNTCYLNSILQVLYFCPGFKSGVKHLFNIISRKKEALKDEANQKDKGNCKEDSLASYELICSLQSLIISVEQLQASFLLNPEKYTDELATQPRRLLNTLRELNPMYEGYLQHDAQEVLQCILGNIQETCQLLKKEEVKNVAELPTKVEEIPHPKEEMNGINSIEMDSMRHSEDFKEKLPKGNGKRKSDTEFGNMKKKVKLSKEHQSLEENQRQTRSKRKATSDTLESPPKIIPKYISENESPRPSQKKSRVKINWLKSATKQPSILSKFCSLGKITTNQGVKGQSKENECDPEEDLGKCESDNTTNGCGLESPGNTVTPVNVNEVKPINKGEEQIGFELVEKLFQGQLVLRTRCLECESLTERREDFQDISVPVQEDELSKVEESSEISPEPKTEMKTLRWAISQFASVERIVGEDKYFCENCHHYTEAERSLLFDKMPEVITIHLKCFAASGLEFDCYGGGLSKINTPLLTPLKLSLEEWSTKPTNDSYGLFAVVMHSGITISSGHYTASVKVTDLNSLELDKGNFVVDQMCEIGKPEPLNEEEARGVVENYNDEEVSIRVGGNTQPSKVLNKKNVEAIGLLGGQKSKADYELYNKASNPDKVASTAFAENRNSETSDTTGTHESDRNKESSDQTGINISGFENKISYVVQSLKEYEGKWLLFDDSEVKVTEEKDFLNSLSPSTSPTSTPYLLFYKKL
Chain of Cytochrome P450 1A2 (Homo sapiens) (P05177 whole entry, looked up): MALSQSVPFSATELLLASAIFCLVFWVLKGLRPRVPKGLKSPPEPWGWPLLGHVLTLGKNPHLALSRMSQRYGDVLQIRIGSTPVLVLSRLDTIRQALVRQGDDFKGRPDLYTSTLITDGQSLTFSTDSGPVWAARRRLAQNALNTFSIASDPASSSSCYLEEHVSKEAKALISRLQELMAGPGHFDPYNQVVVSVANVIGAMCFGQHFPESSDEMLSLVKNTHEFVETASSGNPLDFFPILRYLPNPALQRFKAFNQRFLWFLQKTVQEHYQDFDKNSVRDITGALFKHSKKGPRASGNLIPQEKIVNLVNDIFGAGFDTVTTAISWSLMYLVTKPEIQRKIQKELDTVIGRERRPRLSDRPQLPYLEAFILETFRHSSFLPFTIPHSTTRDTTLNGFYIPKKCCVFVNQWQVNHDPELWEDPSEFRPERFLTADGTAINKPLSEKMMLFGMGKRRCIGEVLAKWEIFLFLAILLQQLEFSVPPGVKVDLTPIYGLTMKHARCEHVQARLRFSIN
Chain of Dual specificity protein kinase CLK4 (Homo sapiens) (Q9HAZ1 whole entry, looked up): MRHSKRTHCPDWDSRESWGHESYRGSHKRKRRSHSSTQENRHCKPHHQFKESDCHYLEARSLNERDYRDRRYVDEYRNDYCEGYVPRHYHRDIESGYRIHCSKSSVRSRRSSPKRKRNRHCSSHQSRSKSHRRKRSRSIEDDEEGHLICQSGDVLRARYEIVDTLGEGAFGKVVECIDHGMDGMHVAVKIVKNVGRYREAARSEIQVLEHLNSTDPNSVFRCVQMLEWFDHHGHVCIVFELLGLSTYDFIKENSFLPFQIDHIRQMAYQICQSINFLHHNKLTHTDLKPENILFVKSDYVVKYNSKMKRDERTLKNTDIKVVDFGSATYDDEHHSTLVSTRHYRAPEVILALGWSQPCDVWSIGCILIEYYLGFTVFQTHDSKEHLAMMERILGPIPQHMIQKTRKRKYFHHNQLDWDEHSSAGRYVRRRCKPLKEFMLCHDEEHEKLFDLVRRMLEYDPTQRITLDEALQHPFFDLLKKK
Chain of 3',5'-cyclic-AMP phosphodiesterase 4B (Homo sapiens) (Q07343 whole entry, looked up): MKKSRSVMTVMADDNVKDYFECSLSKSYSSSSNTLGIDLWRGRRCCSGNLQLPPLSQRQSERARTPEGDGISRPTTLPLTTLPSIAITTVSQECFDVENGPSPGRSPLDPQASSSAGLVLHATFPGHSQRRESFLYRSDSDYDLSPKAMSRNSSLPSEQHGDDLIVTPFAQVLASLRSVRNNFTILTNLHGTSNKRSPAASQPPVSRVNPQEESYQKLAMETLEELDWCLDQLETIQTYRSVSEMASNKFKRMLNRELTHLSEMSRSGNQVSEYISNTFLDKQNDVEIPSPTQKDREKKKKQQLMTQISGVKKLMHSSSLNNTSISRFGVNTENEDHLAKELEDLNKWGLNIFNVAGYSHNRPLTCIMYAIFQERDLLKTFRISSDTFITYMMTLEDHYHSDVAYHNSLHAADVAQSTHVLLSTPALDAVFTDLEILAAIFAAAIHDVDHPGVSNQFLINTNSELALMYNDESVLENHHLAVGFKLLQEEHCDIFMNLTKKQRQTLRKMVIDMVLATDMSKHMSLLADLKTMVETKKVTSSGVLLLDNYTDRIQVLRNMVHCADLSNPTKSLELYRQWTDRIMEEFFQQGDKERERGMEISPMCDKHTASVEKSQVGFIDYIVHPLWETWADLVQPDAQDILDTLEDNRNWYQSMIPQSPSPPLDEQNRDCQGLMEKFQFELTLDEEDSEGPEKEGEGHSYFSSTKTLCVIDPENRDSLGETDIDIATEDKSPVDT
Chain of Cytochrome P450 3A4 (Homo sapiens) (P08684 whole entry, looked up): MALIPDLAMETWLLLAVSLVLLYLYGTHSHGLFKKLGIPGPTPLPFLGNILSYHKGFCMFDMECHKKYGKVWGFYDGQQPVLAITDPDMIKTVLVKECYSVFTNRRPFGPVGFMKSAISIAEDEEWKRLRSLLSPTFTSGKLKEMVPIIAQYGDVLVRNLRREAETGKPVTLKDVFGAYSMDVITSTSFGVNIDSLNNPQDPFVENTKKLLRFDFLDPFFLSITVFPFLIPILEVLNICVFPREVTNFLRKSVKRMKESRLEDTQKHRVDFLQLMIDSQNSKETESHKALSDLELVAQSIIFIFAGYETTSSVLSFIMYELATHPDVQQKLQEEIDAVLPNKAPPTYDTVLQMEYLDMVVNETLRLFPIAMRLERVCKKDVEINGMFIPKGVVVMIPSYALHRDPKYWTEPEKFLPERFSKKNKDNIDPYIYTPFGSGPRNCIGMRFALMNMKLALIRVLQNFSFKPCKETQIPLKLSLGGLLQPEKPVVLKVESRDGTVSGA

| SMILES | Potency [1] | activity change, negative = inhibition [2] | Potency [3] | activity, negative = inhibition [4] | Potency [5] | Potency [6] | outcome [7] | Potency [8] | activity change, negative = inhibition [9] | max response [9, 17] [%] | max response [9, 18] [%] | Potency [10] | Potency [11] | Potency [12] | Potency [13] | activity change, negative = inhibition [14] | Potency [15] | Potency [16] | Potency [9] |
| --- | --- | --- | --- | --- | --- | --- | --- | --- | --- | --- | --- | --- | --- | --- | --- | --- | --- | --- | --- |
| Cc1noc(C)c1-c1ccc2ncnc(N(C)C)c2c1 | > 11.4 µM (inactive) | -2.75% (inactive) | 0.631 µM (active) | -14.9% (inactive) | > 46 µM (inactive) | > 46 µM (inactive) | inactive | inactive | 3.59% (inactive) | 19 | 20.5 | 7.08 µM (active) | 4.47 µM (active) | 2 µM (active) | inactive | – | – | – | – |
| COc1ccc(-n2c(=O)c(-c3cccs3)nc3cncnc32)cc1 | > 11.4 µM (inactive) | -19.3% (inactive) | 10 µM (active) | -0.243% (inactive) | > 9.22 µM (inactive) | – | inactive | – | -10.8% (inactive) | 28.9 | 11.5 | inactive | inactive | inactive | inactive | 0.0711% (inactive) | inactive | – | – |
| O=c1c(-c2ccc(F)cc2)nc2cnc(Nc3ccccc3)nc2n1C[C@H]1CCCO1 | > 11.4 µM (inactive) | -19.3% (inactive) | 2 µM (active) | – | > 9.22 µM (inactive) | > 46 µM (inactive) | inactive | inactive | – | -27.1 | -76 | inactive | inactive | inactive | inactive | – | inactive | inactive | 3.55 µM (active) |
| CN(Cc1ccco1)c1cc(-c2ccoc2)ncn1 | > 11.4 µM (inactive) | -1.97% (inactive) | inactive | 18.1% (inactive) | – | > 46 µM (inactive) | inactive | inactive | 6.03% (inactive) | 18 | 23.3 | inactive | inactive | inactive | inactive | -2.33% (inactive) | inactive | – | – |
| O=c1cnc2cnc(Nc3ccccc3)nc2n1C1CC1 | > 11.4 µM (inactive) | -23.3% (inactive) | 0.631 µM (active) | -21.3% (inactive) | > 9.22 µM (inactive) | – | – | – | -0.874% (inactive) | 4.87 | 2.12 | 2 µM (active) | 2.51 µM (active) | 1.58 µM (active) | inactive | – | inactive | inactive | – |
| CCNc1ncc2nc(-c3ccc(Cl)cc3)c(=O)n(C[C@H]3CCCO3)c2n1 | > 11.4 µM (inactive) | 25.5% (inactive) | 0.794 µM (active) | – | > 9.22 µM (inactive) | > 46 µM (inactive) | inactive | inactive | -12.7% (inactive) | -16 | -29.6 | inactive | inactive | inactive | inactive | 4.01% (inactive) | inactive | – | – |
